Laboratory results published in PubChem BioAssay AID588335 (The Scripps Research Institute Molecular Screening Center, 2011).
Screen size: about 360,000 compounds; about 4,500 (1.2%) were called active. Cut-off read from the data, not from the text of the source: active = inhibition above about 30%; inactive = the rest. What follows is part of a selection rich in actives, with near analogues and random picks from the rest.

test: GDH-TPI coupling enzyme inhibitors, primary screen, artefact control for M. tuberculosis FBA inhibitor project, biochemical, absorbance, full deck (AID 588335); settings: GDH-TPI coupled enzyme counterscreen, NADH absorbance; at 4.8 µM; active compounds read high;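 note: 0% = DMSO wells and 100% = wells lacking the enzyme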

Structure (SMILES) | inhibition
NC(=O)Cn1cc(/C=N\NS(=O)(=O)c2ccccc2)c2ccccc21 | 8.87% (inactive)
Cn1c(=O)c2c(nc(N3CCCCCC3)n2CC(O)COc2ccc(Cl)cc2)n(C)c1=O (stereo not drawn) | 3.88% (inactive)
CCOC(=O)c1c(NC(=S)NC(=O)/C=C/c2cccs2)sc(C)c1C | -3.37% (inactive)
O=C1N(Cc2ccc3c(c2)OCO3)c2ccccc2C1(O)c1c[nH]c2ccccc12 (stereo not drawn) | 7.18% (inactive)
COc1ccc(N2C(=O)/C(=C\c3ccco3)N=C2SCC(N)=O)cc1Cl | 8.83% (inactive)
CN(C)c1ccc(C=NCCc2ccc(S(N)(=O)=O)cc2)cc1 | 54.4% (active)
CN1CCN(CCNC(=O)Nc2ccc([N+](=O)[O-])cc2)CC1 | 35.1% (active)
O=C(NCc1nnc(SCC(=O)N2CCCc3ccccc32)o1)c1ccccc1F | 11.2% (inactive)
CCCc1ccc(C(O)c2ncc(-c3cccc(OC)c3)[nH]2)cc1 (stereo not drawn) | -5.36% (inactive)
CCCCN(C(=O)c1ccc2ccccc2c1)c1c(N)n(CCCC)c(=O)[nH]c1=O | 1.27% (inactive)
O=C(COC(=O)/C=C/c1cn(-c2ccccc2)nc1-c1cccnc1)Nc1ccc(Cl)cc1Cl | -1.11% (inactive)
O=C(NC1CCC(O)CC1)c1ccc(S(=O)(=O)NCc2ccco2)cc1 (stereo not drawn) | 11.2% (inactive)
CCNC(=S)N(CCN(CC)CC)Cc1cc2cc3c(cc2[nH]c1=O)OCO3 | 40.6% (active)
N#CCCCn1c(O)c(N=NC(=O)C(O)c2ccccc2)c2ccccc21 (stereo not drawn) | 42% (active)
Cc1cc(/C=N/NC(=O)CC2(C)OCCO2)c(C)n1-c1ccc(Cl)c(Cl)c1 | 0.72% (inactive)
COc1ccc(C(=O)CSc2n[nH]c(N)n2)cc1 | 4% (inactive)
O=C(Oc1cccc(N2C(=O)C3C4c5ccccc5C(c5ccccc54)C3C2=O)c1)c1ccco1 (stereo not drawn) | 10.9% (inactive)
COCCN1C(=O)C(=O)/C(=C(/O)c2ccc(S(=O)(=O)N3CCOCC3)cc2)C1c1ccc(O)c(OC)c1 (stereo not drawn) | 5.9% (inactive)
C/C(=N\NC(=O)c1cccc([N+](=O)[O-])c1)c1cccnc1 | 3.57% (inactive)
COc1cccc(C(=O)N/N=C(\C)c2cccc(NC(=O)c3ccc(F)cc3)c2)c1OC | -1.01% (inactive)

Structure (SMILES) | inhibition
CC(=NNC(N)=O)C1CC2CCC1CC2 (stereo not drawn) | 4% (inactive)
COc1ccccc1C(=O)N/C(=C/c1ccco1)C(=O)Nc1ccc(C(=O)O)cc1 | 1.49% (inactive)
Cc1ccc(NC(=O)c2cnc(SCC(=O)NCC3CCCO3)n(C)c2=O)cc1 (stereo not drawn) | 33.3% (active)
CC(C)c1cc(C(=O)N/N=C/C(Br)=C/c2ccccc2)n[nH]1 | 36.9% (active)
Cc1ccc(C)c(NC2=NCC(=O)N2c2ccc3c(c2)OCCO3)c1 | -1.83% (inactive)
CCc1ccc(/C=C2\SC(N3CCOCC3)=NC2=O)cc1 | 30.8% (active)
COc1ccc2[nH]c(C(=O)N/N=C/c3cc(OC)c(OC)c(OC)c3)cc2c1 | 63% (active)
CCOC(=O)C(Sc1ncc(C#N)c(N)n1)C(C)C (stereo not drawn) | 5.66% (inactive)
CCCn1nc(NS(=O)(=O)c2ccc(F)cc2)c2cc3ccccc3nc21 | 6.9% (inactive)
O=C(N/N=C/c1cc(Br)c(O)c([N+](=O)[O-])c1)C(O)(c1ccccc1)c1ccccc1 | 79.3% (active)
CN1CCC(=NNC(=O)CN(c2cccc(Cl)c2)S(C)(=O)=O)CC1 | 3.59% (inactive)
O=C(N/N=C/c1ccc(Br)o1)c1cncc(Br)c1 | 33.6% (active)
CCOC(=O)c1cc(S(=O)(=O)NCCc2ccc(OC)c(OC)c2)cn1C | 1.68% (inactive)
O=c1cccc(-c2ccc(Br)cc2)o1 | 17.6% (inactive)
Cc1ccnc(NC(=O)c2ccc(Cl)c([N+](=O)[O-])c2)c1 | 8.28% (inactive)
CCc1cc(=O)oc2c(C)c(OCC(=O)N3CC[C@@]4(O)CCCC[C@H]4C3)ccc12 | 7.84% (inactive)
O=C(NC(=S)Nc1cc(C(F)(F)F)ccc1N1CCOCC1)c1ccc(-c2cccc(Cl)c2)o1 | -2.21% (inactive)
COc1ccc(C2CC(=O)Oc3ccc(C(C)(C)C)cc32)cc1 (stereo not drawn) | 10.2% (inactive)
Clc1cc(-c2ccc(/C=N/n3cnnc3)o2)ccc1Br | 18.6% (inactive)
O=C(/C=C/Nc1ccccc1)c1cnc(-c2ccccc2)s1 | 3.77% (inactive)

Structure (SMILES) | inhibition
CC(NCC(=O)Nc1ccccc1C(=O)NC1CC1)c1ccccc1Cl (stereo not drawn) | -5.56% (inactive)
CCOc1ncccc1C(=O)N(C)CC(=O)Nc1ccc(F)cc1 | -5.34% (inactive)
COc1cc(OC)c(NS(=O)(=O)c2cn(C)cn2)cc1Cl | -9.45% (inactive)
CC1(C)CC(N2CCN(C(c3ccccc3)c3ccccc3)CC2)=CC(=[N+]2CCCCC2)C1 | 42% (active)
CC1C=CCC2C(=O)N(c3cccc(C(=O)N4CCCCCC4)c3)C(=O)C12 (stereo not drawn) | 5.39% (inactive)
CC(=O)c1sc(NC(=O)C2=NN(c3ccccc3)C(=O)CC2)nc1C | 29.1% (inactive)
O=C(CSc1ccccn1)Nc1nc2c(ccc3ccccc32)s1 | 13.6% (inactive)
O=C(NCc1ccncc1)C(=O)NCC1OCCN1S(=O)(=O)c1ccc(Br)cc1 (stereo not drawn) | 3.11% (inactive)
Cc1cc(=O)[nH]c(Nc2cccc(Br)c2)n1 | -6.37% (inactive)
O=C(NCc1ccco1)/C(=C/c1ccco1)NC(=O)c1ccccc1 | -7.41% (inactive)
CC(C)Cn1cc(-c2cncc3nccn23)cn1 | 4% (inactive)
CCOC(=O)c1ccc(N/C(=N/S(=O)(=O)c2ccccc2)c2ccccc2)cc1 | 10.9% (inactive)
O=C(CNc1cccc(S(=O)(=O)N2CCCCC2)c1)Nc1ccccc1F | 5.6% (inactive)
CNC(=O)/C(=C\C=C\c1ccccc1)NC(=O)c1ccc([N+](=O)[O-])cc1 | 39.1% (active)
O=C(NC(=S)Nc1ccccc1C(=O)O)c1ccc(-c2ccc(Br)cc2)o1 | 40.9% (active)
O=C(Nc1ccc2c(c1)nc1n2CCCCC1)c1cc(S(=O)(=O)N2CCOCC2)ccc1Cl | -14.1% (inactive)
CC(C)OCCCNC(=O)CNC(=O)c1cccs1 | 3.27% (inactive)
O=C(Nc1ccc(OC(F)(F)F)cc1)c1ccc2c(c1)no[n+]2[O-] | 4.41% (inactive)
